As usually defined, the inhibition is the relative decrease from the control value, in per cent.

Several values for one entry are separate records, joined by “and”; a condition that tells them apart may be missing. Identical values can stand only once. Hit rate of the full screen: of about 370,000 compounds, about 2,000 (0.54%) were called active. The list comes from a sample in which actives are over-represented; it also holds similar structures and randomly drawn compounds. Unmarked numbers belong to inactive results. Rule as the data show it: active = inhibition above about 30%; inactive = the rest.

For the experiment, the system named is Crimean-Congo hemorrhagic fever virus L polyprotein viral ovarian tumor (vOTU) protease domain. Nature of the experiment: CCHFV vOTU protease inhibitors, primary screen, biochemical, Pep-AMC substrate, fluorescence (AID 651958). Also: 0% = vehicle wells with enzyme and 100% = no enzyme wells. Particulars: at 11.5 µM, stronger effect = higher value.
Consider `O=C(CSc1nnc(COc2ccccc2)n1Cc1ccco1)c1ccc2ccccc2c1`, for which the inhibition was 7.39%. In the case of `COc1cc2c(cc1OC)C(Cc1cc(OC)c(OC)cc1[N+](=O)[O-])=NCC2`, the inhibition was 40% (active). Then `Cc1cn(C)c(=O)n(C)c1=O`, with -10.2%; and `C[C@]12C=CC(=O)C=C1CC[C@@H]1[C@@H]2C(=O)C[C@@]2(C)[C@H]1CC[C@]2(O)C(=O)CO`, with 0.7% and 3.02%. In the case of `N[C@@H](Cc1ccccc1)C(=O)N1CCOCC1`, the inhibition was -2.24%. As to `N#CC1=C(N)Oc2c(c(=O)oc3ccccc23)C1c1ccccc1OC(=O)c1cccs1` (stereo unspecified), the inhibition is 2.95%. With `COP(=O)(Sc1ccccc1)C(Cc1ccccc1)NC(=O)OCc1ccccc1` (stereo unspecified), the inhibition was 3.36%. For `O=C1Nc2cc(C(=O)N3CCN(c4ccc(F)cc4)CC3)ccc2NC1CSCc1cccc(F)c1` (stereo unspecified), the inhibition is 32.1% (active). On to `O=C(Cn1cnc2c(OCc3ccccc3)ncnc21)NCc1nc2ccccc2[nH]1`, for which the inhibition is -9.89%. Turning to `COCCn1c(=O)[nH]c(=O)c2cc(C(=O)c3cc(OC)ccc3O)cnc21`, the inhibition was 16.3%. Consider `CCn1c(O)c(N=NC2=NC(=O)CS2)c2cc(C)ccc21`, for which the inhibition is 10.8%.

Regarding `COc1c(Br)cc2c(C)c(C(=O)N3CCOCC3)oc2c1Br`, the inhibition was -3.21%. On to `CC(C)c1ccc(OCC(=O)N2CCCN(C)CC2)cc1`, for which the inhibition was 7.24%. Take `CCOc1ccc(C(=O)Nc2ccc(S(=O)(=O)NCC3CCCO3)cc2)cc1OCC` (stereo unspecified): the inhibition was 35% (active). On to `COc1ccc(C(CNC(=O)COc2ccccc2OC)N2CCCCC2)cc1` (stereo unspecified), for which the inhibition was 0.37%. For the molecule `COc1ccccc1CNC(=O)COC(=O)c1cccs1`, the inhibition was 0.12%. As for `O=C(CNCc1ccco1)Nc1cc(S(=O)(=O)N2CCOCC2)ccc1N1CCCC1`, the inhibition was -3.18%.

As for `CCc1ccc2c(c1)C1(NN=C(c3ccccc3)S1)C(=O)N2` (stereo unspecified), the inhibition was 1.82%. In the case of `CCN(CC(=O)Nc1ccccc1C(F)(F)F)C(=O)CSCc1c(C)noc1C`, the inhibition was -9.14%. Take `CN(C)c1ccc(N/C=C/C(=O)C(F)(F)F)cc1`: the inhibition is 65% (active). Then `[2H]C(CCOS(N)(=O)=O)c1ccccc1` (stereo unspecified), with -9.88%; and `O=C(C(=O)N1CCC(CNS(=O)(=O)Cc2ccccc2)CC1)c1cc2ccccc2o1`, with -0.44%; and `CCCCn1ccnc1C(=O)c1cccc(S(=O)(=O)N2c3ccccc3CC2C)c1` (stereo unspecified), with 26.1%. As to `Cc1oc2c(F)c(F)c(F)c(F)c2c1S(=O)(=O)Nc1cccc(C(F)(F)F)c1`, the inhibition is 43.8% (active). As for `O=[N+]([O-])c1ccc(NS(=O)(=O)c2ccccc2)c(Cl)c1`, the inhibition is 12.9%. Take `Cc1noc(C)c1S(=O)(=O)N(C)C[C@H]1OCCCC[C@@H](C)Oc2ccc(NC(=O)CCCN(C)C)cc2C(=O)N([C@H](C)CO)C[C@@H]1C`: the inhibition was -8.1%. On to `Cn1c(=NC(=O)c2cnccn2)sc2ccccc21`, for which the inhibition was 36.4% (active). Consider `COc1ccc(S(=O)(=O)/N=C2\C=C(NS(=O)(=O)c3ccccc3)C(=O)c3ccccc32)cc1`, for which the inhibition was 65% (active). As for `CC1CCCN(CC(O)COc2ccc3c(c2)OCO3)C1` (stereo unspecified), the inhibition is 9.88%. Consider `Cc1ccc(S(=O)(=O)N(C)CC(=O)NCCc2c[nH]c3ccccc23)cc1`, for which the inhibition is 1.27%.

For the molecule `CC1(Cc2cccc(C#N)c2)C(=O)Nc2ccc(-c3cccc(C(F)(F)F)c3)cc21` (stereo unspecified), the inhibition is 21.6%.

In the case of `CCOC(=O)c1ccc(Nc2cc3ccccc3c(=O)[nH]2)cc1`, the inhibition was 94.2% (active). For `Cc1ccc(NC(=O)COC(=O)C2C3CC4OC(=O)C2C4C3)cc1Cl` (stereo unspecified), the inhibition was 6.39%. Take `FC(F)(F)c1cc(C(F)(F)F)c2ccc(N3CCN(c4ccccc4)CC3)nc2n1`: the inhibition was -0.35%.

In the case of `O=C(NCc1ccc(F)cc1)c1cc(C2CCCCN2C(=O)c2cccs2)on1` (stereo unspecified), the inhibition is -3.47%. `CC1CCCN(c2ccc(C(=O)NCCc3ccccc3)cn2)C1` (stereo unspecified): the inhibition is -7.43%. As for `Cc1cc(F)ccc1S(=O)(=O)Nc1ncnc2scc(-c3ccc(F)cc3)c12`, the inhibition was -9.09%. For the molecule `COc1ccc(CN(Cc2ccco2)S(=O)(=O)c2ccc(S(=O)(=O)N3CCCC3)cc2)cc1`, the inhibition is -4.58%. With `O=C(NCc1ccccn1)C1CCN(S(=O)(=O)c2ccc(Br)cc2)CC1`, the inhibition was -7.95%. For `COC(=O)CN1C(=O)C2(C(C(=O)OC)=C(N)Oc3ccccc32)C2=C1CC(C)(C)CC2=O` (stereo unspecified) the value was -11.2%; for `CCOC(=O)C1=C(C)c2ccccc2OC1C(=O)OCC` (stereo unspecified), 16.2%.

Regarding `CCCc1ccc(C(=O)COC(=O)CN2C(=O)NC3(CCCCC3C)C2=O)cc1` (stereo unspecified), the inhibition was 16.5%. As for `COc1ccccc1N=Nc1c(O)[nH]c(=S)[nH]c1=O`, the inhibition is 38.1% (active). In the case of `N#Cc1cccc(C(=O)NCC2CCN(C(=O)C(=O)c3cc4ccccc4o3)CC2)c1`, the inhibition is 5.69%. Consider `Cc1cccc(OCC(=O)Nc2ccc(C(=O)O)cc2NC(=O)COc2cccc(C)c2)c1`, for which the inhibition is 16.7%. `Cc1ccc(S(=O)(=O)N2CCN(C(=O)c3cccs3)CC2)cc1`: the inhibition is -14.5%. `COc1ccc(CNS(=O)(=O)c2cc3c4c(c2)CCN4C(=O)CC3)cc1`: the inhibition is 9.3%. For `O=C(NCc1ccc(F)cc1)c1cc(C2CCCCN2C(=O)C2CCCCC2)on1` (stereo unspecified) the value was 33.5% (active). `O=C(NC1CCCCC1)N1CCc2[nH]c3ccccc3c2C1`: the inhibition is 58.5% (active). Regarding `Cc1cc(C)c2c(=O)[nH]c(SCC(=O)Nc3ccc(Br)cc3)nc2n1`, the inhibition is 36% (active).

`COc1ccccc1C1CC(=O)n2c(nc(-c3ccccc3)c2-c2ccccc2)S1` (stereo unspecified): the inhibition is -11.5%.

As for `CSc1ccccc1NC(=O)c1cc(C2CC2)on1`, the inhibition is 11.1%. Consider `COc1ccccc1N(CC(=O)Nc1ccc(C)cc1Cl)S(=O)(=O)c1cccs1`, for which the inhibition was 1.37%. Regarding `Cn1c(=NC(=O)c2ccc3c(c2)OCCO3)sc2cc(S(C)(=O)=O)ccc21`, the inhibition was -4.23%.

In the case of `COc1cc(CN2CCCC(C(=O)c3ccc(SC)cc3)C2)cc(Cl)c1O` (stereo unspecified), the inhibition was 2.91%.

For the molecule `O=C1[C@@H](c2ccccc2)[C@@H](c2ccccc2)N1c1ccccc1`, the inhibition is -7.47%. As for `COC(=O)C1=C(c2cc3ccccc3s2)C[C@@H]2CC[C@H]1N2C(=O)NCCO`, the inhibition was -0.84%.

Regarding `S=C(NCCc1ccccc1)N1CCn2cccc2C1c1ccncc1` (stereo unspecified), the inhibition is 20.5%. As for `c1ccc(N2Cc3ccccc3-n3nncc3C2)nc1`, the inhibition is -2.36%. Turning to `CCOC(=O)N/N=C1\CC(C)S(=O)(=O)c2ccc(Cl)cc21` (stereo unspecified), the inhibition is -1.67%. With `Cc1ccc(C2(C(F)(F)F)N=C3Sc4cc(C)cc(C)c4N3C(=O)N2)cc1` (stereo unspecified), the inhibition was -15.2%. Regarding `COc1ccc(C(N)c2csc(NC(=O)Nc3cccc(C(F)(F)F)c3)n2)cc1` (stereo unspecified), the inhibition was 36.4% (active).

Turning to `CCn1c(C)nc2cc(C(=O)NNS(=O)(=O)c3ccc(C)cc3C)ccc21`, the inhibition is -9.65%. Then `COc1ccc2c(c1)C(C)=CC(C)(C)N2C(=O)Nc1ccccc1`, with 51.4% (active); and `Cc1noc(/C=C/c2ccco2)c1S(=O)(=O)N1CCC(C(=O)Nc2ccc(Cl)cn2)CC1`, with 2.84%; and `O=C(O)CCN1C(=O)CC2(CCCCC2)C1=O`, with 2.77%. For `CCOC(=O)N1CCC(c2cc(=O)n(-c3ccccc3)[nH]2)CC1` the value was 71.1% (active).

For the molecule `CC(C)[C@H](NC(=O)N1CCn2c1nc1ccccc12)C(=O)NCCc1ccccc1`, the inhibition was 25.4%. For `O=C(COC(=O)c1ccc([N+](=O)[O-])o1)NC12CC3CC(CC(C3)C1)C2`, the inhibition is 13.9%. As to `CCN(CC)C(=O)C1=C(C)N(Cc2ccc(F)cc2)C(=O)C(CC(=O)NCc2cccc3ccccc23)C1` (stereo unspecified), the inhibition is 1.88%. On to `COc1ccc(CCC(C)N2CCc3ccccc3C2)cc1` (stereo unspecified), for which the inhibition is 2.02%. Then `Cc1cc2nc(SCCN3CCOCC3)[nH]c2cc1C`, with 3.87%; and `Cc1ccc(S(=O)(=O)N2CCC(=O)N([C@H](COCc3ccccc3)Cc3ccccc3)CC2)cc1`, with 4.4%; and `O=C(CCl)N(Cc1cccc([N+](=O)[O-])c1)c1cccc(Cl)c1`, with 0.95%. For `CC(C)(C)NC(=O)CN(C(=O)c1csnn1)c1ccccc1-c1ccccc1`, the inhibition is -7.68%.

As to `COc1ccccc1CCNS(=O)(=O)c1cc2c3c(c1)C(C)C(=O)N3CCC2` (stereo unspecified), the inhibition is 14%. `Cc1ccc(S(=O)(=O)N2CCN(C(=O)Cn3c(=O)cnc4ccccc43)CC2)c(C)c1`: the inhibition is 14.9%. For `CCC1(C)Cc2c(sc3nnn(CC(=O)Nc4ccc(Cl)cc4)c(=O)c23)CO1` (stereo unspecified), the inhibition was -1.67%.

Take `Cc1ccc(Sc2cc(N3CCOCC3)nc(-c3ccccc3)n2)cc1`: the inhibition was 13.3%. As for `O=C(O)c1cc(S(=O)(=O)Nc2ccc3cn[nH]c3c2)ccc1Br`, the inhibition is 36% (active). For `CC(C)NS(=O)(=O)c1ccc(NC(=O)C2CCCCC2)cc1`, the inhibition is -0.67%.

As to `Cc1cccc(OP(=O)(Oc2cccc(C)c2)OC(c2ccccc2)C(F)(F)F)c1` (stereo unspecified), the inhibition is 2.83%. Regarding `Cn1c(CN2CCOCC2)nc2cc(NC(=O)c3ccc(Cl)cc3)ccc21`, the inhibition is -1.05%. As to `Cc1ccc(S(=O)(=O)N2CCC(=O)N([C@H](COCc3ccccc3)C(C)C)CC2)cc1`, the inhibition is 3.62%. Then `COc1ccc(CN2C(CC(=O)Nc3cccnc3)c3ccc(C(F)(F)F)cc3S2(=O)=O)cc1` (stereo unspecified), with 1.05%. As to `Nc1ccc(N=Nc2ccccc2Cl)c(N)n1`, the inhibition was 30% (active).

Values taken from PubChem BioAssay AID651958 (The Scripps Research Institute Molecular Screening Center, 2012).
